Source: PubChem (several laboratories)
An excerpt weighted towards active compounds, which were near 2.8% of everything screened.
TRPM1 prom inh: MITF TRPM1 promoter inhibition in SK-MEL-5 cells | 330,000 tested, 0.83% active | SK-MEL-5 TRPM1 promoter luciferase, 24 h | inhibition, % at 12.5 µM;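 active = mean inhibition across replicates of 60% or more, whatever share of single replicates reaches that level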
HIF-2a inh: HIF-2a inhibition; 360,000 tested, 0.72% active; inhibition, % at 18.8 µM; 786-0 RCC cells HIF-2a reporter, luciferase luminescence, overnight;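 active = inhibition of the luminescence signal of 40% or more relative to plate controls, in a single-dose primary screen at 18.75 µM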
Peg3 prom inh: Peg3 promoter activity inhibition; HeLa PEG-Prom luciferase reporter, luminescence, overnight; 360,000 tested, 1.7% active; inhibition, % at 20 µM;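 active = inhibition of at least 50% at 20 µM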
EBV LMP1 NFkB: inhibitors of Epstein-Barr LMP1-induced NF-kappaB reporter; AID 504558; LMP1-induced NF-kappaB luciferase reporter cells, luminescence; inhibition, % at 12.5 µM; 350,000 tested, 0.69% active; in the data active = inhibition above about 41%;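 note: 0% = neutral control wells and 100% = reference inhibitor control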
PAX8 inh HTS: inhibitors of PAX8 transcriptional activity in RMG-I cells. RMG-I TPO-luciferase reporter, SteadyGlo, 24 h. inhibition, % at 12.6 µM. 360,000 tested, 1.2% active;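 active = mean replicate inhibition at least 60% with every replicate also reaching 60%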;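 note: luciferase light reporting Pax8 driven TPO promoter activity; plate controls were median of neutral control wells for no effect and mitoxantrone controls for full effect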
Shn3 3UTR inh: reduces Shn3 3'UTR luciferase signal in osteoblasts; 360,000 tested, 0.52% active; Clone20 osteoblast Shn3 3'UTR firefly luciferase, 24 h; inhibition, % at 12.5 µM;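 active = mean inhibition of at least 75% with every replicate also reaching 75%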;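 note: 0% = median of neutral control wells and 100% = pilot-screen positive control compound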
Active calls of the source: *; ? = inconclusive; . = no result shown.

SMILES	TRPM1 prom inh	HIF-2a inh	Peg3 prom inh	EBV LMP1 NFkB	PAX8 inh HTS	Shn3 3UTR inh
CC(NC1=CC(=O)c2cccnc2C1=O)C(O)c1ccccc1 (centres undefined)	110*	19	28	3	?	-12
CO[C@H]1CN(C)C(=O)c2cc(NC(=O)c3nc4ccccc4s3)ccc2OC[C@H](C)NC[C@H]1C	.	.	.	.	7	.
O=C(OCc1cccc(Cl)c1)c1cc([N+](=O)[O-])ccc1N1CCOCC1	-4	5	28	-22	74*	7
CCN(CC)CCCNC(=S)N1CCN(c2nc(-c3ccc(F)cc3)cs2)CC1	10	-5	71*	2	34	22
OCCCn1c(C2CCCN2c2nc(-c3ccc(Cl)cc3)cs2)nc2cc(Cl)c(N3CCCCC3)cc21 (centres undefined)	46	10	72*	-15	-1	53
Cc1ccc(S(=O)(=O)N(C)C[C@H]2Oc3ccc(NC(=O)Nc4ccccc4)cc3CC(=O)N([C@@H](C)CO)C[C@H]2C)cc1	.	.	.	.	12	.
COc1ccc(CN(C)C[C@H]2Oc3ccc(NS(=O)(=O)c4ccc(F)cc4)cc3C(=O)N([C@@H](C)CO)C[C@@H]2C)cc1	.	.	.	.	-3	.
NC(N)=N/N=C/c1ccc(Cl)c(Cl)c1	.	5	99*	.	-1	-20
Nc1cc2nc3ccccc3oc-2cc1=O	88*	-20	-37	-13	.	28
NCCOc1ccc(C23CC4CC(CC(C4)C2)C3)cc1	43	-87	101*	-18	-21	5
C/C=C/c1ccc([C@@H]2[C@@H](CN(CC)C(=O)CC)N(S(C)(=O)=O)[C@H]2CO)cc1	.	.	.	.	2	.
CO[C@H]1CN(C)C(=O)c2ccc(NC(=O)Nc3c(C)noc3C)cc2OC[C@@H](C)N(CC2CC2)C[C@H]1C	.	.	.	.	-14	.
N#CC1=C(N)OC2=C(C(=O)CCC2)[C@]12C(=O)N(CC(N)=O)c1ccccc12	-1	16	17	-4	.	-6
CCn1cc(C(=O)NC(C)C)c(=O)c2cc(F)c(N3CCN(C(=O)c4ccco4)CC3)cc21	19	16	43	5	25	15
Cc1ccc(Cc2c(-c3ccc(F)cc3)nc3c(C)cc(Br)cn23)cc1	.	-39	55*	.	.	1
CCCCCCCN(C(=O)CCl)c1cccc(C)c1	40	19	6	1	103*	-30
Cc1ccc(Cl)cc1N1CCN(C(=O)C2CCC(=O)N(C3CCCCCC3)C2)CC1 (centres undefined)	23	0	-2	26	-3	86*
CN(C)CCNS(=O)(=O)c1ccc(N2CCN(c3ccc(F)cc3)CC2)c([N+](=O)[O-])c1	8	11	63*	-8	16	52
CCC(=O)Nc1ccc2c(c1)C(=O)N(C)[C@H]1CC[C@@H](CC(=O)NCc3ccc(OC)cc3)O[C@H]1CO2	.	.	.	.	8	.
O=C(c1ccc(Cl)cc1)C(CN1CCCC1)c1ccccc1 (centres undefined)	77*	37	76*	46*	48	-1
C[C@@H]1CN([C@@H](C)CO)C(=O)c2cccc(NC(=O)C3CCCCC3)c2O[C@H]1CN(C)S(=O)(=O)c1ccccc1	.	.	.	.	-7	.
Cc1cccc2cc(C#N)c(SCC(=O)N3CC(=O)Nc4ccccc43)nc12	65*	25	21	-49	.	28
COc1ccc(NC(=O)Nc2ccc3c(c2)C(=O)N([C@@H](C)CO)C[C@@H](C)[C@@H](CN(C)Cc2ccc(C(F)(F)F)cc2)OCCCC[C@H](C)O3)cc1	.	.	.	.	72*	.
CC/C(=C\C1CCCCC1)C(NP(=O)(c1ccccc1)c1ccccc1)c1ccccc1 (centres undefined)	19	19	59*	-1	-1	-14
COc1ccc(S(=O)(=O)Nc2cccc3c2O[C@@H](CN(C)S(=O)(=O)c2ccc(Cl)cc2)[C@H](C)CN([C@@H](C)CO)C3=O)cc1	.	.	.	.	-2	.
N#C[C@H]1[C@H](c2ccc(C3=CCCC3)cc2)[C@H](CO)N1C(=O)NC1CCCC1	.	.	.	.	-8	.
COc1ccc(OC)c(S(=O)(=O)NCCc2ccccc2)c1	-7	-34	-22	-5	.	-27
COc1ccc(C2c3ccc4ccccc4c3Oc3ncn(CCN4CCOCC4)c(=N)c32)cc1 (centres undefined)	77*	27	102*	4	4	13
O=C(N(c1ccccc1)c1ccccc1)N(c1ccccc1)c1ccccc1	.	28	35	.	12	1
CO[C@@H]1CN(C)C(=O)c2cc(NC(C)=O)ccc2OC[C@H](C)N(C(=O)C2CCOCC2)C[C@H]1C	.	.	.	.	10	.
